# Results: article PMC11996681, “Interfacial water confers transcription factors with dinucleotide specificity”
# Legend:
# Experiment in all cases: HT-SELEX; SELEX buffer: 10.4 mM Tris-HCl pH 7.5, 51.4 mM NaCl, 1.4 mM MgCl2, 4% glycerol, 100 uM EGTA, 0.7 mM DTT, 3.7 ug/ml poly-dI-dC, 1.4 uM ZnSO4; room temperature (2); high values mean tight binding
# Settings in all cases: protein: recombinant; dsDNA, one strand shown
# [1] = molecular target: BARHL2 DBD ctrl (unmutated, SELEX) (human, UniProt Q9NY43 227-293)
# BARHL2 DBD ctrl (unmutated, SELEX), sequence (Q9NY43 227-293, stated change not applied): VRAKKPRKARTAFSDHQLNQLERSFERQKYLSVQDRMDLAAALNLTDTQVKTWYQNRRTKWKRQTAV
# [2] = molecular target: BARHL2 DBD T278I/T285N (HMX3) (human, UniProt Q9NY43 227-293, T278I;T285N)
# BARHL2 DBD T278I/T285N (HMX3), sequence (Q9NY43 227-293 T278I/T285N): as the sequence (Q9NY43 227-293, stated change not applied) above, with T52I, T59N counted along it
# [3] = molecular target: BARHL2 DBD T278V (EMX1) (human, UniProt Q9NY43 227-293, T278V)
# BARHL2 DBD T278V (EMX1), sequence (Q9NY43 227-293 T278V): as the sequence (Q9NY43 227-293, stated change not applied) above, with T52V counted along it
# [4] = molecular target: BARHL2 DBD T278I (NKX1.2) (human, UniProt Q9NY43 227-293, T278I)
# BARHL2 DBD T278I (NKX1.2), sequence (Q9NY43 227-293 T278I): as the sequence (Q9NY43 227-293, stated change not applied) above, with T52I counted along it
# [5] = molecular target: BARHL2 DBD T285M (NANOG) (human, UniProt Q9NY43 227-293, T285M)
# BARHL2 DBD T285M (NANOG), sequence (Q9NY43 227-293 T285M): as the sequence (Q9NY43 227-293, stated change not applied) above, with T59M counted along it
# [6] = molecular target: BARHL2 DBD T278I/T285V (HOXB13) (human, UniProt Q9NY43 227-293, T278I;T285V)
# BARHL2 DBD T278I/T285V (HOXB13), sequence (Q9NY43 227-293 T278I/T285V): as the sequence (Q9NY43 227-293, stated change not applied) above, with T52I, T59V counted along it
# [7] = molecular target: BARHL2 DBD T278N/T285I (PBX1) (human, UniProt Q9NY43 227-293, T278N;T285I)
# BARHL2 DBD T278N/T285I (PBX1), sequence (Q9NY43 227-293 T278N/T285I): as the sequence (Q9NY43 227-293, stated change not applied) above, with T52N, T59I counted along it
# [8] = molecular target: BARHL2 DBD T278V/T285A (ALX4) (human, UniProt Q9NY43 227-293, T278V;T285A)
# BARHL2 DBD T278V/T285A (ALX4), sequence (Q9NY43 227-293 T278V/T285A): as the sequence (Q9NY43 227-293, stated change not applied) above, with T52V, T59A counted along it
# [9] = molecular target: BARHL2 DBD T278I/T285M (HOXA3) (human, UniProt Q9NY43 227-293, T278I;T285M)
# BARHL2 DBD T278I/T285M (HOXA3), sequence (Q9NY43 227-293 T278I/T285M): as the sequence (Q9NY43 227-293, stated change not applied) above, with T52I, T59M counted along it
# [10] = molecular target: BARHL2 DBD T278V/T285M (MEOX2) (human, UniProt Q9NY43 227-293, T278V;T285M)
# BARHL2 DBD T278V/T285M (MEOX2), sequence (Q9NY43 227-293 T278V/T285M): as the sequence (Q9NY43 227-293, stated change not applied) above, with T52V, T59M counted along it
# [11] = molecular target: BARHL2 DBD T278I/T285A (CDX1) (human, UniProt Q9NY43 227-293, T278I;T285A)
# BARHL2 DBD T278I/T285A (CDX1), sequence (Q9NY43 227-293 T278I/T285A): as the sequence (Q9NY43 227-293, stated change not applied) above, with T52I, T59A counted along it
# [12] = molecular target: BARHL2 DBD T278I/T285S (DLX1) (human, UniProt Q9NY43 227-293, T278I;T285S)
# BARHL2 DBD T278I/T285S (DLX1), sequence (Q9NY43 227-293 T278I/T285S): as the sequence (Q9NY43 227-293, stated change not applied) above, with T52I, T59S counted along it
# [13] = molecular target: BARHL2 DBD T278N/T285Q (SIX6) (human, UniProt Q9NY43 227-293, T278N;T285Q)
# BARHL2 DBD T278N/T285Q (SIX6), sequence (Q9NY43 227-293 T278N/T285Q): as the sequence (Q9NY43 227-293, stated change not applied) above, with T52N, T59Q counted along it
# [14] = molecular target: BARHL2 DBD T285A (LBX1) (human, UniProt Q9NY43 227-293, T285A)
# BARHL2 DBD T285A (LBX1), sequence (Q9NY43 227-293 T285A): as the sequence (Q9NY43 227-293, stated change not applied) above, with T59A counted along it
# [15] = molecular target: BARHL2 DBD T278N/T285R (PKNOX1) (human, UniProt Q9NY43 227-293, T278N;T285R)
# BARHL2 DBD T278N/T285R (PKNOX1), sequence (Q9NY43 227-293 T278N/T285R): as the sequence (Q9NY43 227-293, stated change not applied) above, with T52N, T59R counted along it
Sequence,binding signal [1] [fold enrichment],binding signal [2] [fold enrichment],binding signal [3] [fold enrichment],binding signal [4] [fold enrichment],binding signal [5] [fold enrichment],binding signal [6] [fold enrichment],binding signal [7] [fold enrichment],binding signal [8] [fold enrichment],binding signal [9] [fold enrichment],binding signal [10] [fold enrichment],binding signal [11] [fold enrichment],binding signal [12] [fold enrichment],binding signal [13] [fold enrichment],binding signal [14] [fold enrichment],binding signal [15] [fold enrichment]
TAATGG,7.8,1.9,7.6,8,6.2,7.7,9.1,3.7,8.4,7.6,6.2,8.1,7,4.7,–
TAAGTG,6.2,8.6,5.9,6.1,4.4,4,2.5,3.7,5,4.4,6.4,6.2,2.6,6.1,1.3
TAAATG,12.6,1.9,5.9,5,3.4,4.3,3.3,2.2,2.9,3,3.2,4,2,4.1,–
TAATTG,43.5,17.6,11.2,13.1,6,13.3,10.4,4.9,11.5,8.5,14,16.2,5.8,8,1.8
